E coli Lon inh – E. coli protease La inhibition | P0A9M0 | purified E. coli Lon protease, fluorescence polarization | inhibition, % at 7.94 µM | actives 0.42% (n = 360,000); in the data active means inhibition above about 13%, passing the limit was not always enough
Target sequence (P0A9M0 whole entry, looked up): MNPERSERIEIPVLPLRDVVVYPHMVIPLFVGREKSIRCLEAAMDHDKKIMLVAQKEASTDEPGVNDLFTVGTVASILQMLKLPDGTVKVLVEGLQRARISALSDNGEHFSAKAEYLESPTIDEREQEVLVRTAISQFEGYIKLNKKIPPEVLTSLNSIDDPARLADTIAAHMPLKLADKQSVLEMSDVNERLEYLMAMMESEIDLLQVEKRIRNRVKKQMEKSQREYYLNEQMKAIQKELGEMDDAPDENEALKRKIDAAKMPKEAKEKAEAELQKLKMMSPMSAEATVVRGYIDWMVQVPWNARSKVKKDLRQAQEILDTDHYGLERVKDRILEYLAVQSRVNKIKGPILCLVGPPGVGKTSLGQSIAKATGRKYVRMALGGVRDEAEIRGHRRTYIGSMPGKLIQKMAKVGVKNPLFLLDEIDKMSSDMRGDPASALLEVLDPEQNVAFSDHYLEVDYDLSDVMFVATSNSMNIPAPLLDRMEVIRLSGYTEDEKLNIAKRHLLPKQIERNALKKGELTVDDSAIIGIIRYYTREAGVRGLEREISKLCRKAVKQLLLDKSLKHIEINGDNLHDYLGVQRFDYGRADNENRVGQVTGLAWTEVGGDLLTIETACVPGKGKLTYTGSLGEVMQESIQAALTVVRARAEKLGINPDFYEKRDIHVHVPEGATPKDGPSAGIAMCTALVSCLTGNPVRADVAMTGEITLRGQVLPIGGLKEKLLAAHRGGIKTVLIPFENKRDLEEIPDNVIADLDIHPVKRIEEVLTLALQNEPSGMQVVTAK
MEX-5 binding – C. elegans MEX-5 TCR-2 RNA binding activity. Q9XUB2. MEX-5/FITC-TCR2 RNA binding, fluorescence polarization; active compounds read low. activity score (negative = inhibition of binding), % at 10 µM. actives 0.38% (n = 300,000). AID 1832;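 active means inhibition past about -25% in most replicates, and total fluorescence under double the plate's negative control median, limit read from the data; inconclusive means replicates evenly split on the limit, or fluorescence at least double controls; inactive means too little inhibition in most replicates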
Bcl-xL primary – inhibitors of human Bcl-xL; Q07817; actives 0.7% (n = 320,000); inhibition, % at 10.9 µM; GST-Bcl-xL / FITC-Bim BH3 peptide fluorescence polarization;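 active means inhibition above the mean of all tested compounds plus 3 SD, cutoff set per campaign, cut at about 30% in these data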;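 further: inhibitors lower millipolarization by displacing the labeled peptide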
EBV gp42 inh – EBV gp42 inhibition | Q1HVG2 | Fluorescence polarization binding assay, mP read-out | inhibition, % (tested at 21.74 µM) | actives 0.42% (n = 220,000); in the data active means inhibition above about 50%
MCL1 BIM primary – MCL1-BIM-BH3 interaction inhibition (human); inhibition, % at 10.9 µM; GST-MCL1 / FITC-Bim-BH3 fluorescence polarization; AID 2057; actives 0.68% (n = 320,000);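 active means inhibition above the mean inhibition of all tested compounds plus 3 SD, set per campaign, cut at about 40% in these data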;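 further: higher means more loss of mP so more displacement of Bim peptide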
GLD-1 RNA inh – GLD-1-TGE RNA interaction inhibition (C. elegans); purified GLD-1 + fluorescein TGE RNA, fluorescence polarization; AID 2280; Q17339; inhibition, % at 5.96 µM; actives 0.44% (n = 320,000);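 active means percent inhibition above a per-plate cutoff, the plate mean of test compounds plus 3 SD, cut at about 30% in these data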
Of the large screens only hits and unclear results are named; the others gave an inactive call. The list is not random: actives were taken first. Their share in the collection is about 1.5%.

CCN1CCN(C(=O)c2ccc3c(=O)n(Cc4ccccc4OC)c(=S)[nH]c3c2)CC1	MEX-5 binding -28.8
CCOC(=O)C1(C)CCN1C(=O)c1ccc(OC)c(F)c1 (configuration not stated)	none (no result: MEX-5 binding, Bcl-xL primary, EBV gp42 inh, MCL1 BIM primary, GLD-1 RNA inh)
COc1ccccc1Cn1c(=S)[nH]c2cc(C(=O)N3CCCC3)ccc2c1=O	none (no result: EBV gp42 inh)
N#C[C@@H]1[C@@H]2C(=O)N(c3ccc4c(c3)OCCO4)C(=O)[C@@H]2C2c3ccccc3C=CN21 (some centres not stated)	Bcl-xL primary 33.7, GLD-1 RNA inh 30.8 (no result: E coli Lon inh)
CN(C)CCNC(=O)/C(=C/c1ccc(-c2cccc([N+](=O)[O-])c2)o1)NC(=O)c1ccccc1	none
Cn1nc(C(=O)NCc2ccccc2)c2c1-c1ccccc1S(=O)(=O)C2	none (no result: EBV gp42 inh)
O=C(COC(=O)c1cccs1)NCc1ccco1	none (no result: EBV gp42 inh)
Cc1cccc(NC(=O)Nc2c(C)n(C)n(-c3ccccc3)c2=O)c1	none (no result: EBV gp42 inh)
N#CC(C(=O)NCc1ccccc1)c1nc2ccccc2nc1N1CCCC1 (configuration not stated)	MEX-5 binding -97
O=C(Nc1ccncc1)Nc1cccc(Cl)c1Cl	none (no result: Bcl-xL primary, EBV gp42 inh, MCL1 BIM primary, GLD-1 RNA inh)
CC1(C)CC(=O)C=C(NNC(=O)c2ccccc2O)C1	GLD-1 RNA inh 52.7
COCCN(C(=O)COC(=O)CCC1CCCCC1)c1c(N)n(Cc2ccccc2)c(=O)[nH]c1=O	none (no result: MEX-5 binding, Bcl-xL primary, EBV gp42 inh, MCL1 BIM primary, GLD-1 RNA inh)
Cc1onc(-c2ccccc2)c1C(=O)NN1CCOCC1	none (no result: MEX-5 binding, Bcl-xL primary, EBV gp42 inh, MCL1 BIM primary)
COc1ccc(-c2nc(-c3ccccc3)nc(N3CCN(C)CC3)c2C#N)cc1	none
COc1ccc(N2CC(C(=O)N3CCN(Cc4ccc5c(c4)OCO5)CC3)CC2=O)cc1 (configuration not stated)	none (no result: EBV gp42 inh)
COC(=O)c1ccc(/C=N\N2CCN(Cc3ccc(C)cc3)CC2)cc1	E coli Lon inh 142
CNc1c(NC(=O)C2CCC(C)CC2)c(=O)oc2ccccc12 (configuration not stated)	none (no result: EBV gp42 inh)
COC(=O)CCC(=O)OC1(C)C(=O)C=C2C=C(C3CC3)N(Cc3ccc(OC)cc3)C=C2C1=O (configuration not stated)	Bcl-xL primary 37
COc1ccccc1/C=C/C=C1\Oc2c(ccc(O)c2CN(C)C)C1=O	MEX-5 binding inconclusive, Bcl-xL primary 53, MCL1 BIM primary 42
Oc1ccc2ccccc2c1/C=N/Nc1nnc(-c2ncc[nH]2)c2ccccc12	MEX-5 binding -34.8
COC(=O)CCC(=O)OC1(C)C(=O)C2=CN(CC(C)C)C(c3ccc(OC)cc3)=CC2=C(Br)C1=O (configuration not stated)	Bcl-xL primary 43, MCL1 BIM primary 46 (no result: E coli Lon inh)
CC(=O)Nc1oc(-c2cccc3ccccc23)nc1C#N	none (no result: MEX-5 binding, EBV gp42 inh)
Nc1cccc2c1C(=O)N(CCOc1ccccc1F)C2=O	Bcl-xL primary 35.2 (no result: EBV gp42 inh)
O=C(C1CCC(CNS(=O)(=O)c2ccccc2)CC1)N1CCCCC1 (configuration not stated)	none (no result: EBV gp42 inh)
O=C(O)C1=CC(=C(c2ccc(O)c(C(=O)O)c2)c2ccc(O)c(C(=O)O)c2)C=CC1=O	Bcl-xL primary 76, MCL1 BIM primary 108, GLD-1 RNA inh 92 (no result: E coli Lon inh, MEX-5 binding, EBV gp42 inh)
CC1=CC(=C(C#N)c2nc3ccccc3s2)C=C(C)N1CC1CCCO1 (configuration not stated)	MEX-5 binding -35.8, EBV gp42 inh 155.2
CN(C)c1ccc(/C=C/C(=O)c2cc(Cl)ccc2O)cc1	EBV gp42 inh 65.4
NS(=O)(=O)c1ccc(NC(=O)COC(=O)c2cn(-c3ccccc3)nc2-c2ccc(F)cc2)cc1	MEX-5 binding -29.7
CC(=O)c1cc(NC(=O)c2cccc(C(F)(F)F)c2)c(=O)oc1/C=C/N(C)C	MEX-5 binding -36
O=C(/C=C/c1ccc(O)c(O)c1)OC(Cc1ccc(O)c(O)c1)C(=O)O (configuration not stated)	MEX-5 binding -53.3 (no result: EBV gp42 inh)
O=C(Cn1cnc2scc(-c3cccc([N+](=O)[O-])c3)c2c1=O)NCc1ccco1	EBV gp42 inh 66
COc1ccc(-c2coc3cc4oc(=O)cc(C)c4cc23)cc1F	none
CCOC(=O)c1c(C)oc2c1c(C(c1ccccc1)N1CCOCC1)c(O)c1ccccc12 (configuration not stated)	none
CCOC(=O)Cn1c2ccc(OC)cc2c2nc3ccccc3nc21	MEX-5 binding -102, EBV gp42 inh 64
CCN(CC)C(=O)C1=C(C)N(Cc2ccccc2)C(=O)C(CC(=O)NCc2cccs2)C1 (configuration not stated)	none (no result: MEX-5 binding, Bcl-xL primary, EBV gp42 inh, MCL1 BIM primary, GLD-1 RNA inh)
O=C(c1ccco1)N(CC1CCCO1)c1nc(-c2ccccc2)cs1 (configuration not stated)	none
CCN(CC)c1ccc(/C=c2\sc3nnc(-c4ccccc4Cl)n3c2=O)cc1	MEX-5 binding inconclusive, EBV gp42 inh 193

Screening results deposited in PubChem by several laboratories.
